Source: PubChem BioAssay
Sampled rows, rich in hits. Any-hit rate of the full collection: about 7.9%.
FMDV inh = foot and mouth disease virus antiviral activity. AID 1159524. hit rate 1.2% among 410,000. FMDV antiviral cell-based qHTS. Potency, µM (titrated, usually from 57.9 µM), for the others: at the top dose activity change, negative = inhibition, actives largely listed as inhibitors; calls by dose curve; tested in HEK293T cells; note: read-out not given here; potency is the fitted concentration of half-maximal effect; nearly all actives have a fitted effect of over 45% in size
HCV inhibitor = inhibitors of hepatitis C virus infection; Huh7.5.1 HCVcc-Cre infection, luciferase reporter, 44 h; Potency, µM (highest dose often 41.8 µM), inactives show top-dose activity change, negative = inhibition, actives largely listed as inhibitors; hit rate 3.4% among 340,000; active = well fitted inhibition curve with a large enough effect; inconclusive = small, poorly fitted or top-dose-only effect, or another doubt; inactive = no such curve, though single readings can be large or run the other way; note: potency is the fitted concentration of half-maximal effect
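1,000 cells/well; 4 h culture; + compound; + HCVcc-Cre (~0.5 moi); 44 h; luciferase substrate, RT 15 min; read 15 sec.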
HCMV inh = blocks human cytomegalovirus replication | AID 1259415 | hit rate 4.5% among 410,000 | activity change, negative = inhibition, % at 57.5 µM | HFF cells, HCMV-luciferase reporter, 72 h; stronger effect = lower value; in the data active = activity change below about -60%; inconclusive = no clear call, values can overlap the other calls; inactive = above about -39%
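Cell-based, HFFs, 1000 cells/well, 16 h 37C; cpds in DMSO + HCMV-luc, MOI 1 PFU/cell; 72 h 37C; OneGlo luminescence after 5 min RT; norm. to buffer vs Salinomycin 10uM.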
MARV entry inh = Marburg virus entry inhibition | Marburg virus pseudotyped entry inhibition, cell reporter | Potency, µM (series often up to 37.8 µM), for inactives: at the highest dose activity change, negative = inhibition, actives largely listed as inhibitors | hit rate 1.8% among 300,000 | AID 540276; calls by dose curve; tested in HEK293 cells; note: potency is the fitted concentration of half-maximal effect
Lassa entry inh = inhibitors of Lassa virus binding or cell entry; Lassa virus pseudotype entry inhibition, cell reporter; Potency, µM (top dose mostly 37.9 µM), for the others: top-dose activity change, negative = inhibition, hits mostly inhibitors; hit rate 1.2% among 300,000; AID 540256; calls by dose curve; tested in HEK293 cells; note: potency is the fitted concentration of half-maximal effect; nearly all actives have a fitted effect of over 50% in size
Starred values were filed as active, the others as inactive; ? = inconclusive; . = no result shown; [ ] = remark or other dose. % is set by controls: 0 for no effect and ±100 for the full control effect.

SMILES	FMDV inh	HCV inhibitor	HCMV inh	MARV entry inh	Lassa entry inh
CC1=C(C(=O)OCc2ccc3c(c2)OCO3)C(c2ccccc2OCc2ccccc2)NC(=O)N1 (configuration not stated)	.	10µM*	-24	?	-22%
O=S(=O)(O)c1cc(O)c(N=Nc2ccc(O)cc2O)c2ccccc12	28µM*	-4%	?	-1%[46.1 µM]	-1%[46.1 µM]
COc1cccc(/C(N)=N/OC(=O)Cc2ccccc2[N+](=O)[O-])c1	35%	-16%	36	?	-25%[46.1 µM]
CCCCCCNC(=O)c1cn(CC)c2cc(N3CCN(C)CC3)c(F)cc2c1=O	-21%	10µM*	2	.	.
CCN1CCN(C(c2cccc(OC)c2OC)c2nnnn2Cc2ccco2)CC1 (configuration not stated)	-8%	-9%	-83*	0%[46.1 µM]	3%
O=C(O)c1ccccc1-c1ccc([N+](=O)[O-])cc1Cl	-21%	.	-13	.	.
COc1ccc(-c2ccc([C@H]3[C@H]4C=CC[C@@H](C)[C@@H]4C(=O)N3Cc3ccccc3)c(F)c2)cc1	-11%	?	26	.	.
C=C1CN2C(=NC(c3ccccc3)C(C(=O)OC)=C2C)O1 (configuration not stated)	.	.	.	0%[14.2 µM]	.
Cc1cc(C)c(C(=O)/C=C/c2cccs2)c(=O)[nH]1	36%	-14%	-64*	.	.
Cc1ccc(OCCSc2ncccn2)c(C)c1	7%	-11%	-37	?	10µM*
CC1=C(C(=O)OCc2ccc3c(c2)OCO3)C(c2ccc(O)c([N+](=O)[O-])c2)NC(=O)N1 (configuration not stated)	-26%	-14%	?	-1%[46.1 µM]	-5%
CCN1C/C(=C/c2cccc([N+](=O)[O-])c2)C(=O)/C(=C/c2cccc([N+](=O)[O-])c2)C1	3.5µM*	?	-103*	15µM*	2.8µM*
COc1ccc(S(=O)(=O)N2CCC(c3nnc(-c4ccccc4C)o3)CC2)c(OC)c1	-6%	.	-34	-5%[46.1 µM]	-14%[46.1 µM]
COc1cnc(-c2ccccn2)nc1Oc1ccccc1	-13%	-4%	-31	?	6%
CCCS(=O)(=O)c1cnc(C2COc3ccccc3O2)nc1N (configuration not stated)	35µM*	5%	-88*	.	.
COc1ccc([C@H]2/C=C\CN(C(=O)c3ccc(C)cc3)[C@@H](C)C(=O)N2Cc2ccc(F)cc2)cc1	-7%	?	-15	.	.
COCCNC(=O)C1CCCN(C(=O)c2ccc3c(c2)C(C)(C)CCC3(C)C)CC1 (configuration not stated)	2%	.	24	.	.
CN1CCN(c2ccc(Cl)cc2NC(=O)/C=C/c2cccc(F)c2)CC1	0%	?	26	5µM*	-15%[46.1 µM]
O=C(/C(=C/c1ccc(Cl)cc1)c1nc2ccccc2[nH]1)c1cccs1	?	11µM*	.	0%	.
Cc1cc(C)c2nc(N(CCCN(C)C)C(=O)C3=COCCO3)sc2c1	0%	32µM*	-2	20µM*	?
CCc1ccc(-n2c(=O)c3c4c(sc3n(Cc3ccccc3C#N)c2=O)CCC4)cc1	-24%	.	11	-11%[46.1 µM]	14%[46.1 µM]
O=C(Nc1cccc(S(=O)(=O)NC2=NCCCCC2)c1)c1cc(-c2ccccc2Cl)nc2ccccc12	-17%	?	-64*	?	-26%
CCS(=O)(=O)N1CC2(CN(C(=O)Cc3ccccn3)[C@@H](CO)c3[nH]c4cc(OC)ccc4c32)C1	.	.	2	.	.
CCn1c(=O)c([N+](=O)[O-])c(NCCCn2ccnc2)c2ccccc21	-11%	5%	-65*	3%	12%
C[C@@H](C1[C@@H](O)CC2C3C=CC4C[C@@H](O)CC[C@]4(C)[C@H]3CC[C@@]21C)[C@@H]1CCCCN1 (some centres not stated)	-27%	.	.	.	.
SMILES	FMDV inh	HCV inhibitor	HCMV inh	MARV entry inh	Lassa entry inh
CC(C)[C@H](NC(=O)c1ccc([N+](=O)[O-])cc1Cl)C(=O)N1CCN(C/C=C/c2ccccc2)CC1	?	14µM*	-20	?	?
C/C(=N/Nc1ccc([N+](=O)[O-])cc1)c1ccc(C)cc1C	16%	?	-63*	-46%	-15%
O=C(Nc1cccnc1)Nc1cccc(F)c1	20%	18%	-31	.	.
COCCNC(=O)C1CCCN(C(=O)c2ccnc(Cl)c2)CC1 (configuration not stated)	-15%	.	-69*	.	.
CC1CCCCN1Cc1c(O)ccc2c(=O)c(-c3ccccc3Cl)c(C(F)(F)F)oc12 (configuration not stated)	0%	.	10	?	-4%[46.1 µM]
COc1ccc(N2CCN(C(c3ccc(F)cc3)c3sc4nc(-c5ccco5)nn4c3O)CC2)cc1 (configuration not stated)	12%	.	3	.	17%[46.1 µM]
CCOC(=O)C(CC)(CC)C(=O)/C=C/c1ccc(Br)cc1	?	?	-106*	3%	-10%
N#CC(C#N)=NNc1ccc([N+](=O)[O-])cc1	-21%	11µM*	-91*	?	?
COC(=O)/C(=C\c1cc(OC)c(OC)c(OC)c1)c1nc2ccccc2[nH]1	16µM*	?	-98*	-16%[46.1 µM]	?
N#Cc1nc(COc2ccc(Cl)cc2)oc1NCc1ccc2c(c1)OCO2	0%	10µM*	3	6%[46.1 µM]	-4%
Cc1cc(C)cc(COc2ccc3c(C)c(CC(=O)O)c(=O)oc3c2C)c1	-9%	15%	-16	13%[46.1 µM]	26%[46.1 µM]
Cn1c(=O)oc2cc(S(=O)(=O)N3CCC(C(=O)N4CC=C(c5ccccc5)CC4)CC3)ccc21	-21%	-8%	-73*	.	.
COc1cccc(CN2C(=O)COCc3cc(-c4cccc(CO)c4)ccc32)c1	.	.	-17	.	.
COc1cc(C2CC(=O)c3c([nH]c(C(=O)OC4CCCCC4)c3C)C2)cc(OC)c1OC (configuration not stated)	11µM*	.	-39	.	6.3µM*
N#C[C@H](c1ccccc1)C1CCN(C(=O)c2ccco2)CC1	.	.	-9	.	.
COc1ccc(C(=O)c2ccc3oc(-c4ccc(OC)cc4)c(-c4ccc(O)cc4)c3c2)cc1	-6%	8.9µM*	-64*	.	.
COc1ccc([C@H]2CN(Cc3ccccc3)C(=O)[C@@H]2CC(=O)Nc2ccccc2)cc1	61%	.	14	.	.
Cc1nnc(N2CCCC(C(=O)Nc3cc(F)ccc3F)C2)c2nn(-c3ccccc3)c(C)c12 (configuration not stated)	-10%	11µM*	-21	.	-20%[46.1 µM]
CCn1cc(CNCc2ccc(OCC(O)CN(C)Cc3ccccc3)cc2)cn1 (configuration not stated)	-14%	10µM*	.	?	-30%
NC(=S)N/N=C1\CC(c2ccc3c(c2)OCCCO3)Oc2ccc(F)cc21 (configuration not stated)	?	8.9µM*	-14	?	?
COCCC(=O)NNS(=O)(=O)c1ccc(Cl)cc1	-2%	30%	11	7%	8%
CC(C)c1ccccc1NC(=O)COC(=O)c1c2c(nc3ccccc13)CCN(Cc1ccccc1)C2	0%	?	-6	?	?
